# Assay results reported in the supplement of paper PMC12282887.
# ± gives the standard deviation of the averaged measurements.
# What was measured:
# Experiment in all cases: promoter activity interaction Z-score (Lux/OD deviation from empty-vector control); higher = stronger promoter induction by the compound
# [1] = system: E. coli BW25113 acrABp lux reporter
# Outline: (§1)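 Low-copy luxCDABE promoter reporters were carried by E. coli BW25113, either wild type or lacking one of three genes, grown in 40 µl LB Lennox in 384-well plates at 37°C. Each compound was run at four 1:2 dilutions in biological duplicates, with OD600 and luminescence read every 30 min for 12 h. Integration used 0–8 h for wild type and 1–9 h for deletion strains, and wells under 10% of the median growth value were removed. Luminescence normalised to growth was fitted against a control, and the Z-transformed residual is the score.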
# [2] = system: E. coli BW25113 micFp lux reporter
# Outline: as §1
# [3] = system: E. coli BW25113 ompFp lux reporter
# Outline: as §1
# [4] = system: E. coli BW25113 robp lux reporter
# Outline: as §1
# [5] = system: E. coli BW25113 soxSp lux reporter
# Outline: as §1
# [6] = system: E. coli BW25113 tolCp lux reporter
# Outline: as §1
# [7] = 6.9 µg/ml, genetic background: wild type
# [8] = 6.9 µg/ml, genetic background: ΔmarA
# [9] = 6.9 µg/ml, genetic background: Δrob
# [10] = 6.9 µg/ml, genetic background: ΔsoxS
# [11] = 13.8 µg/ml, genetic background: wild type
# [12] = 13.8 µg/ml, genetic background: ΔmarA
# [13] = 13.8 µg/ml, genetic background: Δrob
# [14] = 13.8 µg/ml, genetic background: ΔsoxS
# [15] = 27.5 µg/ml, genetic background: wild type
# [16] = 27.5 µg/ml, genetic background: ΔmarA
# [17] = 27.5 µg/ml, genetic background: Δrob
# [18] = 27.5 µg/ml, genetic background: ΔsoxS
# [19] = 55 µg/ml, genetic background: wild type
# [20] = 55 µg/ml, genetic background: ΔmarA
# [21] = 55 µg/ml, genetic background: Δrob
# [22] = 55 µg/ml, genetic background: ΔsoxS
# [23] = 0.0012 µg/ml, genetic background: wild type
# [24] = 0.0012 µg/ml, genetic background: ΔmarA
# [25] = 0.0012 µg/ml, genetic background: Δrob
# [26] = 0.0012 µg/ml, genetic background: ΔsoxS
# [27] = 0.0024 µg/ml, genetic background: wild type
# [28] = 0.0024 µg/ml, genetic background: ΔmarA
# [29] = 0.0024 µg/ml, genetic background: Δrob
# [30] = 0.0024 µg/ml, genetic background: ΔsoxS
# [31] = 0.0048 µg/ml, genetic background: wild type
# [32] = 0.0048 µg/ml, genetic background: ΔmarA
# [33] = 0.0048 µg/ml, genetic background: Δrob
# [34] = 0.0048 µg/ml, genetic background: ΔsoxS
# [35] = 0.01 µg/ml, genetic background: wild type
# [36] = 0.01 µg/ml, genetic background: ΔmarA
smiles,measurement,setting,value
CCCC(=O)O [Butyrate],promoter activity interaction Z-score,[1]; [7],-0.186 ± 0.091
same,promoter activity interaction Z-score,[1]; [8],-0.105 ± 0.089
same,promoter activity interaction Z-score,[1]; [9],-0.0421 ± 0.058
same,promoter activity interaction Z-score,[1]; [10],0.455 ± 0.31
same,promoter activity interaction Z-score,[1]; [11],0.0203 ± 0.11
same,promoter activity interaction Z-score,[1]; [12],0.0848 ± 0.57
same,promoter activity interaction Z-score,[1]; [13],0.344 ± 0.08
same,promoter activity interaction Z-score,[1]; [14],-0.00445 ± 0.01
same,promoter activity interaction Z-score,[1]; [15],-0.32 ± 0.15
same,promoter activity interaction Z-score,[1]; [16],0.724 ± 0.18
same,promoter activity interaction Z-score,[1]; [17],-0.04 ± 0.27
same,promoter activity interaction Z-score,[1]; [18],0.471 ± 0.41
same,promoter activity interaction Z-score,[1]; [19],0.0224 ± 0.013
same,promoter activity interaction Z-score,[1]; [20],0.369 ± 0.73
same,promoter activity interaction Z-score,[1]; [21],0.3 ± 0.086
same,promoter activity interaction Z-score,[1]; [22],0.561 ± 1.1
same,promoter activity interaction Z-score,[2]; [7],-0.053 ± 0.54
same,promoter activity interaction Z-score,[2]; [8],-0.02 ± 0.084
same,promoter activity interaction Z-score,[2]; [9],0.0084 ± 0.082
same,promoter activity interaction Z-score,[2]; [10],-0.0289 ± 0.27
same,promoter activity interaction Z-score,[2]; [11],0.0525 ± 0.25
same,promoter activity interaction Z-score,[2]; [12],0.104 ± 0.01
same,promoter activity interaction Z-score,[2]; [13],-0.131 ± 0.024
same,promoter activity interaction Z-score,[2]; [14],0.104 ± 0.51
same,promoter activity interaction Z-score,[2]; [15],-0.317 ± 0.084
same,promoter activity interaction Z-score,[2]; [16],0.0463 ± 0.13
same,promoter activity interaction Z-score,[2]; [17],-0.0949 ± 0.063
same,promoter activity interaction Z-score,[2]; [18],0.336 ± 0.088
same,promoter activity interaction Z-score,[2]; [19],-0.235 ± 0.24
same,promoter activity interaction Z-score,[2]; [20],-0.118 ± 0.0028
same,promoter activity interaction Z-score,[2]; [21],-0.0628 ± 0.18
same,promoter activity interaction Z-score,[2]; [22],-0.082 ± 0.078
same,promoter activity interaction Z-score,[3]; [7],-0.311 ± 0.047
same,promoter activity interaction Z-score,[3]; [8],-0.076 ± 0.29
same,promoter activity interaction Z-score,[3]; [9],0.0244 ± 0.24
same,promoter activity interaction Z-score,[3]; [10],-0.0786 ± 0.12
same,promoter activity interaction Z-score,[3]; [11],-0.231 ± 0.022
same,promoter activity interaction Z-score,[3]; [12],0.259 ± 0.068
same,promoter activity interaction Z-score,[3]; [13],0.303 ± 0.041
same,promoter activity interaction Z-score,[3]; [14],0.34 ± 0.31
same,promoter activity interaction Z-score,[3]; [15],-0.53 ± 0.22
same,promoter activity interaction Z-score,[3]; [16],-0.0799 ± 0.19
same,promoter activity interaction Z-score,[3]; [17],0.0179 ± 0.31
same,promoter activity interaction Z-score,[3]; [18],0.623 ± 0.35
same,promoter activity interaction Z-score,[3]; [19],0.0627 ± 0.12
same,promoter activity interaction Z-score,[3]; [20],0.515 ± 0.0087
same,promoter activity interaction Z-score,[3]; [21],0.664 ± 0.45
same,promoter activity interaction Z-score,[3]; [22],0.842 ± 0.3
same,promoter activity interaction Z-score,[4]; [7],0.406 ± 0.012
same,promoter activity interaction Z-score,[4]; [8],-0.648 ± 0.21
same,promoter activity interaction Z-score,[4]; [9],0.484 ± 0.27
same,promoter activity interaction Z-score,[4]; [10],0.116 ± 0.23
same,promoter activity interaction Z-score,[4]; [11],0.00618 ± 0.49
same,promoter activity interaction Z-score,[4]; [12],0.268 ± 0.098
same,promoter activity interaction Z-score,[4]; [13],0.377 ± 0.92
same,promoter activity interaction Z-score,[4]; [14],0.84 ± 0.41
same,promoter activity interaction Z-score,[4]; [15],-0.708 ± 0.16
same,promoter activity interaction Z-score,[4]; [16],-0.0714 ± 0.84
same,promoter activity interaction Z-score,[4]; [17],-0.162 ± 0.23
same,promoter activity interaction Z-score,[4]; [18],0.234 ± 0.13
same,promoter activity interaction Z-score,[4]; [19],0.0368 ± 0.57
same,promoter activity interaction Z-score,[4]; [20],-0.0155 ± 0.33
same,promoter activity interaction Z-score,[4]; [21],0.391 ± 0.82
same,promoter activity interaction Z-score,[4]; [22],0.993 ± 0.59
same,promoter activity interaction Z-score,[5]; [7],0.0135 ± 0.086
same,promoter activity interaction Z-score,[5]; [8],0.215 ± 0.14
same,promoter activity interaction Z-score,[5]; [9],0.301 ± 0.047
same,promoter activity interaction Z-score,[5]; [10],0.31 ± 0.33
same,promoter activity interaction Z-score,[5]; [11],0.0512 ± 0.26
same,promoter activity interaction Z-score,[5]; [12],0.372 ± 0.21
same,promoter activity interaction Z-score,[5]; [13],0.172 ± 0.11
same,promoter activity interaction Z-score,[5]; [14],0.159 ± 0.19
same,promoter activity interaction Z-score,[5]; [15],0.00814 ± 0.044
same,promoter activity interaction Z-score,[5]; [16],0.223 ± 0.09
same,promoter activity interaction Z-score,[5]; [17],0.122 ± 0.097
same,promoter activity interaction Z-score,[5]; [18],0.33 ± 0.46
same,promoter activity interaction Z-score,[5]; [19],-0.104 ± 0.11
same,promoter activity interaction Z-score,[5]; [20],0.322 ± 0.006
same,promoter activity interaction Z-score,[5]; [21],0.0248 ± 0.034
same,promoter activity interaction Z-score,[5]; [22],0.334 ± 0.73
same,promoter activity interaction Z-score,[6]; [7],-0.319 ± 1.1
same,promoter activity interaction Z-score,[6]; [8],-0.0114 ± 0.66
same,promoter activity interaction Z-score,[6]; [9],-0.444 ± 0.1
same,promoter activity interaction Z-score,[6]; [10],-0.376 ± 0.46
same,promoter activity interaction Z-score,[6]; [11],-0.518 ± 0.94
same,promoter activity interaction Z-score,[6]; [12],-0.427 ± 0.69
same,promoter activity interaction Z-score,[6]; [13],0.207 ± 1
same,promoter activity interaction Z-score,[6]; [14],0.311 ± 0.35
same,promoter activity interaction Z-score,[6]; [15],-1.01 ± 0.066
same,promoter activity interaction Z-score,[6]; [16],0.539 ± 0.083
same,promoter activity interaction Z-score,[6]; [17],0.18 ± 0.021
same,promoter activity interaction Z-score,[6]; [18],0.0693 ± 0.34
same,promoter activity interaction Z-score,[6]; [19],0.0415 ± 0.077
same,promoter activity interaction Z-score,[6]; [20],0.218 ± 0.98
same,promoter activity interaction Z-score,[6]; [21],-0.252 ± 0.71
same,promoter activity interaction Z-score,[6]; [22],0.709 ± 0.36
CO/N=C(\C(=O)N[C@@H]1C(=O)N2C(C(=O)O)=C(COC(C)=O)CS[C@H]12)c1csc(N)n1 [Cefotaxime],promoter activity interaction Z-score,[1]; [23],-0.284 ± 0.025
same,promoter activity interaction Z-score,[1]; [24],0.0868 ± 0.9
same,promoter activity interaction Z-score,[1]; [25],-0.103 ± 0.27
same,promoter activity interaction Z-score,[1]; [26],-0.098 ± 0.18
same,promoter activity interaction Z-score,[1]; [27],-0.0863 ± 0.2
same,promoter activity interaction Z-score,[1]; [28],-0.059 ± 0.93
same,promoter activity interaction Z-score,[1]; [29],0.00639 ± 0.18
same,promoter activity interaction Z-score,[1]; [30],0.118 ± 0.16
same,promoter activity interaction Z-score,[1]; [31],-0.23 ± 0.15
same,promoter activity interaction Z-score,[1]; [32],0.42 ± 0.9
same,promoter activity interaction Z-score,[1]; [33],-0.311 ± 0.072
same,promoter activity interaction Z-score,[1]; [34],-0.148 ± 0.096
same,promoter activity interaction Z-score,[1]; [35],-0.274 ± 0.025
same,promoter activity interaction Z-score,[1]; [36],-1.6 ± 0.042
same,promoter activity interaction Z-score,"[1]; 0.01 µg/ml, genetic background: Δrob",-0.154 ± 0.33
same,promoter activity interaction Z-score,"[1]; 0.01 µg/ml, genetic background: ΔsoxS",0.212 ± 0.064
same,promoter activity interaction Z-score,[2]; [23],0.00627 ± 0.0068
same,promoter activity interaction Z-score,[2]; [24],-0.0578 ± 0.08
same,promoter activity interaction Z-score,[2]; [25],0.0368 ± 0.11
same,promoter activity interaction Z-score,[2]; [26],-0.0273 ± 0.11
same,promoter activity interaction Z-score,[2]; [27],-0.0766 ± 0.15
same,promoter activity interaction Z-score,[2]; [28],0.0449 ± 0.11
same,promoter activity interaction Z-score,[2]; [29],0.0295 ± 0.15
same,promoter activity interaction Z-score,[2]; [30],-0.18 ± 0.098
same,promoter activity interaction Z-score,[2]; [31],-0.0576 ± 0.36
same,promoter activity interaction Z-score,[2]; [32],-0.223 ± 0.19
same,promoter activity interaction Z-score,[2]; [33],0.0329 ± 0.18
same,promoter activity interaction Z-score,[2]; [34],-0.198 ± 0.15
same,promoter activity interaction Z-score,[2]; [35],-0.5 ± 0.52
same,promoter activity interaction Z-score,[2]; [36],-0.278 ± 0.011
